In paper PMC9574860, “Chemical Toolkit for PARK7: Potent, Selective, and High-Throughput” (Journal of Medicinal Chemistry, 2022):
The campaign covered roughly 7,900 compounds. About 400 (5.1%) showed an effect of 50% or more. The sample holds strong results, similar compounds and a random draw of the others, so the mix is not that of the screen.

molecular target: Parkinson's disease protein 7 (PARK7/DJ1) (human, UniProt Q99497); test: primary screen, percent inhibition; read as competition with a fluorescent probe by fluorescence polarization; higher = more effect of the substance; details: 100 µM
Sequence (Q99497 whole entry, looked up, the tested form may be a part): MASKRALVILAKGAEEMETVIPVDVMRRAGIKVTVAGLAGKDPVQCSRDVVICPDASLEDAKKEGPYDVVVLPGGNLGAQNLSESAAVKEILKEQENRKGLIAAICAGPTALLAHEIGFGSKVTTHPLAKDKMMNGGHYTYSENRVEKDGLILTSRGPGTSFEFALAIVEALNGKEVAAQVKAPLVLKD
Protocol: The screen was conducted using the conditions as described above in 1536-well plates (Corning 3724) with a reaction volume of 8 μL per well. The compound library containing 7887 covalent fragments was purchased at Enamine Ltd. and received as 100 mM DMSO stocks in 384 well LDV Echo plates (Labcyte LP-0200). Stock solutions of 0.26 μM PARK7 and 80 nM JYQ-107 were prepared. Using a Labcyte Echo550 acoustic dispenser, 8 nL of the DMSO stock solution of the library compounds was transferred from the source plates into the empty 1536-well screening plates to obtain a 100 μM final compound concentration. Next, PARK7 (6 μL, final concentration 0.2 μM) was dispensed using a Biotek MultiflowFX liquid dispenser and incubated for 2 h, followed by dispensing the probe JYQ-107 (2 μL, final concentration 20 nM). After 2 h incubation, the FP signal was recorded on a BMG Labtech PHERAstar plate reader (λex/em 480/520 nm). The relative loss of FP signal compared with reference controls was used to calculate the remaining enzyme activity.

| SMILES | Inhibition % |
| --- | --- |
| Cc1nn(-c2ccccc2)c(C)c1NC(=O)CCl | 6.29% |
| COC(=O)C1CC(S(=O)(=O)F)CN1C(=O)c1cccs1 (centres unmarked) | 11% |
| O=c1cn[nH]c(S)n1 | 74.8% |
| CN(C(=O)CCl)C(c1ccccc1)c1ccccc1 | 6.29% |
| O=C(CCCl)Nc1ccc(S(=O)(=O)N2CCCC2)cc1 | 3.33% |
| COC(=O)C1CC(S(=O)(=O)F)CN1C(=O)C1CC1C (centres unmarked) | 13.7% |
| C=CC(=O)N1CC2(CCOCC2)C1C(C)C (centres unmarked) | 7.75% |
| Cc1nn(C)c(Cl)c1C=CC(=O)N1CCC(C(=O)O)C1.Cl (centres unmarked) | 7.34% |
| COc1ccc(C(=O)CCl)c2c1C(=O)CO2 | 64.2% |
| C=CC(=O)N1CCCN(C(=O)c2ccco2)CC1 | 1.97% |
| CC(=O)Nc1nn(C)cc1S(=O)(=O)F | 14.8% |
| C=CC(=O)N1CC(C)OC(C(F)(F)F)C1 (centres unmarked) | 14.7% |
| C=CC(=O)NCC1CCCSC1 (centres unmarked) | 13.8% |
| CC(C)NC(=O)C(C#N)=Cc1cc(F)ccc1F | 1.67% |
| C=CC(=O)N1CCC(OC)C(C)C1 (centres unmarked) | 4.37% |
| COc1cc(C)c(C(C)NC(=O)CCl)cc1OC (centres unmarked) | 3.84% |

| SMILES | Inhibition % |
| --- | --- |
| Cc1ccccc1CCNC(=O)CCl | 8.29% |
| O=C(O)CC1(CS)CC1 | 80.8% |
| O=S(=O)(F)Cc1ccccc1 | 8.98% |
| NC(=O)c1c(NC(=O)CCl)sc2c1CCC2 | 38.6% |
| O=S(=O)(F)c1ccc2cn[nH]c2c1 | 72.5% |
| CCC(=O)N1CCCC1C1CCCN1C1CCOC1=O (centres unmarked) | 8.79% |
| N#CN(Cc1ccc(C(N)=O)cc1)c1ccc(F)cc1 | 3.09% |
| COc1nc(C#N)sc1C | 2.94% |
| CCn1c(C)cc(C(=O)CCl)c1C | 56% |
| CN1CCCC(CCl)C1.Cl (centres unmarked) | 4.37% |
| C=CC(=O)NCc1nnc(C2CC2)o1 | 6.84% |
| O=C(CCl)c1ccc(C(F)(F)F)cc1 | 12% |
| C=CC(=O)N1CCCc2[nH]c3ccc(F)cc3c2C1 | 71.3% |
| C=CC(=O)NCC1CCCOC1c1ccc(C)cc1 (centres unmarked) | 9.55% |
| c1csc(COCC2CO2)c1 (centres unmarked) | 0.211% |
| O=C(CCl)c1ccc(N2CCOC2=O)cc1 | 24.5% |
